Epigenetic derep: derepresses silenced GFP reporter in murine cells. Potency, µM (series often up to 53.9 µM), most hits filed as activators. murine LDR cells, GFP reporter derepression, 30 h. 0.2% of 280,000 active; note: nearly all actives have a fitted effect of over 60% in size
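Derepression of a silenced CMV-GFP reporter in murine LDR cells is scored by enumerating GFP-positive cells with a laser-scanning microplate cytometer after 30 hours of treatment at 37 C.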
ClpP mod: qHTS Assay for Activators of ClpP; Potency, µM (titrated, usually from 57.5 µM); ATP-dependent Clp protease proteolytic subunit (Bacillus subtilis (strain 168)), P80244; 1.9% of 340,000 active; purified B. subtilis ClpP, FRET peptide cleavage, 20 min; active = well fitted falling curve with a large enough effect; inconclusive = small, poorly fitted or top-dose-only effect; inactive = no such curve, though single readings can be large or run the other way; note: the source files actives as falling curves though it sought activators and does not explain the sign; nearly all actives have a fitted effect of over 65% in size
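Buffer: 100 mM Tris/HCl pH8, 100 mM KCl, 0.05% low protease BSA, 2.5% glycerol, 0.01% Tween-20. ClpP 10 microg/mL final; 20 min RT; delta FRET normalized to ADEP and DMSO controls.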
Gal4-VP16 FLuc: counter-screen for ROR gamma inhibitors: Gal4-VP16 reporter. Drosophila S2 Gal4-VP16 UAS-luciferase, luminescence, 20 h. Potency, µM (series often up to 53.6 µM), hits mostly inhibitors. 3.5% of 310,000 active. AID 2546;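 note: Gal4-VP16 expression switched on by copper sulfate through the metallothionein promoter; nearly all actives have a fitted effect of over 50% in size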
PINK1 expr mod: changes PINK1 expression; 0.2% of 410,000 active; AID 624263; Potency, µM (titrated, usually from 76.6 µM), actives largely listed as activators; PINK1 immunofluorescence, high-content cytometry, 24 h; active = well fitted activation curve with a large enough effect; inconclusive = small, poorly fitted or top-dose-only effect; cell line not stated here; note: nearly all actives have a fitted effect of over 65% in size
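Compound titrations (5 concentrations, 24 h) on a stable cell line; DMSO and CCCP controls. Endpoint: fixed-cell PINK1 immunofluorescence with mitochondrial, cell and nuclear markers, scanned by microplate cytometer.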
Sfp inh: inhibitors of Bacillus subtilis Sfp phosphopantetheinyl transferase; Biochemical Sfp PPTase activity, qHTS; Potency, µM, hits mostly inhibitors; 3.5% of 310,000 active;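 note: the enzyme is Sfp with the accession as filed and its product quenches rhodamine fluorescence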
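Buffer: 50 mM Hepes-Na pH 7.6, 10 mM MgCl2, 0.01% Nonidet P-40, 0.01% BSA. Enzyme 15 nM, pre-exposed to compound 15 min; substrates then added and fluorescence change tracked over 30 min.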
RORgamma inh: ROR gamma (mouse) transcription inhibition; P51450; Drosophila S2 Gal4-RORgamma UAS-luciferase reporter, 20 h; 5.4% of 310,000 active; Potency, µM (top dose mostly 53.6 µM), most hits filed as inhibitors; note: nearly all actives have a fitted effect of over 60% in size
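A Gal4/UAS one-hybrid system in insect cells: metallothionein-promoter Gal4–ROR gamma fusion plus Photinus luciferase reporter. Copper sulfate 700 uM final, 20 hr ambient incubation, luminescent detection after 10 min with reagent.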
A number is an active result; [ ] = remark or other dose. Hits are enriched below; roughly 8.1% of the tested compounds scored in any of these assays. Unless noted, calls come from the whole dose curve; as a rule, active = well fitted curve in the direction sought with a large enough effect; inconclusive = small, poorly fitted or top-dose-only effect, or another doubt; inactive = no such curve, though single readings can be large; an effect the other way counts as inactive or inconclusive.

Screening CCCn1c(=O)c(C(=O)NCCc2ccc(OC)cc2)c(O)c2ccccc21 returned ClpP mod inconclusive, Gal4-VP16 FLuc 13µM, PINK1 expr mod inactive, Sfp inh inactive and RORgamma inh inconclusive.
Oc1ccc(/C=N/Nc2nc(N3CCCC3)nc(N3CCCC3)n2)cc1O was read as Epigenetic derep inactive, Gal4-VP16 FLuc inactive, PINK1 expr mod inactive, Sfp inh 20µM and RORgamma inh inconclusive.
`COc1cc(/C=N/NC(=O)c2cccc(S(=O)(=O)N3CCOCC3)c2)cc(OC)c1O` gave Epigenetic derep inactive, Gal4-VP16 FLuc inactive, PINK1 expr mod inactive, Sfp inh inactive and RORgamma inh inactive.
COc1ccccc1C1CN(CC(=O)N2CCC(N3CCOCC3)CC2)Cc2ccccc2O1 (stereo not drawn) was read as PINK1 expr mod inactive.
Screening O=C(Nc1nnc(-c2ccc3c(c2)CCCC3)o1)c1c(F)cccc1F returned Epigenetic derep inactive, Gal4-VP16 FLuc 4.5µM, PINK1 expr mod inactive, Sfp inh inactive and RORgamma inh 0.5µM.
For CC(C)(C)C1C=C(Sc2ccccc2)C(=O)O1 (stereo not drawn) the results were Epigenetic derep inactive, ClpP mod inactive, Gal4-VP16 FLuc inconclusive, PINK1 expr mod 16µM, Sfp inh inactive and RORgamma inh inactive.
Screening COCCCn1c(=S)[nH]c2ncccc2c1=O returned Epigenetic derep inactive, ClpP mod inactive, Gal4-VP16 FLuc inactive, PINK1 expr mod inactive, Sfp inh inactive and RORgamma inh 11.2µM.
Cc1ccccc1-c1nc(CS(=O)(=O)CC(=O)Nc2cccc(C(F)(F)F)c2)c(C)o1 was read as Epigenetic derep inactive, ClpP mod inactive and PINK1 expr mod inactive.
Screening CN(C)c1ccc(N=Nc2ccnc3ccccc23)cc1 returned ClpP mod inactive and PINK1 expr mod inactive.
CCN(CC)C(=O)C1CCCN(Cc2ccccc2)C1 (stereo not drawn) was read as Epigenetic derep inactive, ClpP mod inactive, Gal4-VP16 FLuc inactive, PINK1 expr mod inactive, Sfp inh inactive and RORgamma inh inactive.
`Cc1cccc(/C=N/NC(=O)Cc2ccc(Cl)cc2)c1O` gave ClpP mod inactive, Gal4-VP16 FLuc 1µM, PINK1 expr mod inactive, Sfp inh inactive and RORgamma inh 1.12µM.
Screening CCCc1nnc(SCC(=O)O)n1/N=C/c1ccc2c(c1)OCO2 returned Epigenetic derep inactive, ClpP mod inactive, Gal4-VP16 FLuc inactive, PINK1 expr mod inactive, Sfp inh inactive and RORgamma inh inactive.
`COc1ccc(-c2nc3n(n2)C(c2ccc(OC)c(OC)c2)C(C(=O)Nc2cccnc2)=C(C)N3)cc1` (stereo not drawn) gave Epigenetic derep inactive, ClpP mod inactive and PINK1 expr mod inactive.
S=C(N/N=C/c1ccccc1)N1CCOCC1 was read as Epigenetic derep inactive, ClpP mod inactive, Gal4-VP16 FLuc 2.5µM, PINK1 expr mod inactive, Sfp inh inactive and RORgamma inh 0.4µM.
CCCCCCCn1c(NC(=O)CC)nc2ccccc21 was read as Epigenetic derep inconclusive, Gal4-VP16 FLuc 0.63µM, PINK1 expr mod inactive, Sfp inh inactive and RORgamma inh 0.089µM.
For O=C(N/N=C/c1ccc2c(c1)OCO2)c1ccn(Cc2ccc(Cl)cc2)n1 the results were ClpP mod 28.2µM, Gal4-VP16 FLuc inactive, PINK1 expr mod inactive, Sfp inh inactive and RORgamma inh inactive.
Screening COc1ccc(CN(CCCN)c2ccc(Br)cn2)cc1 returned ClpP mod inactive and PINK1 expr mod inactive.
For O=C(CN(c1cccc(Br)c1)S(=O)(=O)c1ccccc1)N/N=C/c1cc([N+](=O)[O-])ccc1O the results were PINK1 expr mod inactive.
CC(C)c1ccc(OCC(=O)NC2=NCCS2)cc1 was read as Epigenetic derep inactive, ClpP mod inactive, Gal4-VP16 FLuc inactive[10 µM], PINK1 expr mod inactive, Sfp inh inactive and RORgamma inh 14.1µM.
CC(C)C1S/C(=N/N=C/c2ccco2)NC1=O (stereo not drawn) was read as Epigenetic derep inactive, ClpP mod inactive, Gal4-VP16 FLuc 3.2µM, PINK1 expr mod inactive, Sfp inh inconclusive and RORgamma inh 0.2µM.
`CCCCOC(=O)c1ccc(NC(=O)c2ccc3c(c2)CCCN3S(C)(=O)=O)cc1` gave Epigenetic derep inactive, ClpP mod inconclusive and PINK1 expr mod inactive.
Screening Cc1ccccc1OCC(=O)N/N=C/c1ccc(N2CCOCC2)o1 returned ClpP mod inactive, Gal4-VP16 FLuc 6.3µM, PINK1 expr mod inactive, Sfp inh 20µM and RORgamma inh 14µM.
CCc1ccc(/C=N/NC(=O)c2c[nH]c3ccccc23)s1 was read as Epigenetic derep inactive, ClpP mod inactive, Gal4-VP16 FLuc inactive, PINK1 expr mod inactive, Sfp inh inactive and RORgamma inh 11.2µM.
COc1cccc(NC(=O)Cc2ccccc2)c1 was read as Epigenetic derep inactive, ClpP mod inactive, Gal4-VP16 FLuc inactive, PINK1 expr mod inactive, Sfp inh inactive and RORgamma inh inconclusive.
`Cc1cc(-c2nc3c4c5c(sc4[nH]c(=O)n3n2)CCC5)c(C)o1` gave Epigenetic derep inactive, ClpP mod inactive, Gal4-VP16 FLuc inactive, PINK1 expr mod inactive, Sfp inh 28µM and RORgamma inh inactive.
`CC(C)CCNC(=O)c1ccc(NC(=O)N2CCCCc3ccccc32)cc1` gave Epigenetic derep inactive, ClpP mod inactive and PINK1 expr mod inactive.
For C=C(NCc1ccccc1)c1ccccc1O the results were Gal4-VP16 FLuc inactive, Sfp inh inactive and RORgamma inh inactive.
Cc1ccc(NC(=S)NC(=O)Cc2ccccc2)c(O)c1 was read as ClpP mod inactive, Gal4-VP16 FLuc inconclusive, PINK1 expr mod inactive, Sfp inh inactive and RORgamma inh 20µM.
For O=C(COc1ccc(C(=O)c2ccccc2)cc1)Nc1ncccc1O the results were ClpP mod inactive and PINK1 expr mod inactive.
For CC(CSc1n[nH]c(=S)s1)c1ccccc1 (stereo not drawn) the results were PINK1 expr mod inactive.
`CCCN(Cc1cc2cc(OC)ccc2[nH]c1=O)C(=O)c1ccncc1` gave Epigenetic derep inactive, ClpP mod 31.6µM, Gal4-VP16 FLuc inactive, PINK1 expr mod inactive, Sfp inh inactive and RORgamma inh inactive.
`C/C(=N/NC(=O)c1cc(-c2ccccc2)nc2c(Cl)cccc12)c1cccnc1` gave ClpP mod inactive, Gal4-VP16 FLuc 11µM, PINK1 expr mod inactive, Sfp inh inactive and RORgamma inh 18µM.
`CCCCCC1CCNCC1` gave ClpP mod inactive.
For COC(=O)C/C=C\[C@@H](C)[C@@H](/C=N\O[C@@H](C)c1cn([C@H](CO)Cc2ccccc2)nn1)NS(=O)(=O)c1ccc(C)cc1 the results were Epigenetic derep inactive[10.1 µM], Gal4-VP16 FLuc inactive[10 µM], Sfp inh inactive and RORgamma inh inactive[10 µM].
